# Source: PubChem BioAssay AID602313 (National Center for Advancing Translational Sciences (NCATS), 2012)
# Out of some 390,000 compounds screened, about 760 (0.19%) were called active. Inconclusive results (about 3%) are left out. The call rests on the fitted dose curve; in most records, active means well fitted inhibition curve with a large enough effect; inconclusive means small, poorly fitted or top-dose-only effect; inactive means flat fitted curve, though single readings scatter. The list comes from a sample in which actives are over-represented; it also holds similar structures and randomly drawn compounds. A call without a number means that no potency is given here.
# Experiment: qHTS for Inhibitors of Vif-A3F Interactions: qHTS; further: nearly all actives have a fitted effect of over 65% in size
# Details: HeLa A3F-eYFP + Vif (tagged APOBEC3F with the HIV-1 protein that degrades it), YFP fluorescence increase; series mostly up to 46.1 µM
# From the text: The recent discovery and characterization of host restriction factors, which provide a potent defense to invading retroviruses, has provided new targets for antiviral drug development. APOBEC3G (A3G) and APOBEC3F (A3F) are potent cytidine deaminases that block HIV-1 replication; HIV-1 expresses the Vif protein, which counteracts A3G and A3F by binding to them and inducing their proteasomal degradation. The Vif-A3G and Vif-A3F interactions provide two potential targets for development of small molecules which can interfere with the ability of Vif to degrade A3G or A3F. […] To identify inhibitors that can interfere with Vif mediated degradation of A3G and A3F, we have developed Hela cell lines that stably express A3G or A3F tagged with eYFP at the C-terminal end (A3G-eYFP or A3F-eYFP, respectively) and Vif. In the absence of an inhibitor, Vif induces degradation of A3G-eYFP and A3F-eYFP, and the cells are not fluorescent. In the presence of an inhibitor, it is expected that Vif will be unable to degrade A3G-eYFP and/or A3F-eYFP, resulting in an increase in yellow fluorescence. In this assays Vif A3F was screened against the Molecular Library Small Molecule Repository (MLSMR). NIH Chemical Genomics Center [NCGC] NIH Molecular Libraries Probe Centers Network [MLPCN] MLPCN Grant: MH093245 Assay Submitter (PI): Vinay Pathak, National Cancer Institute
# 5 uL of 700 cells/well of A3F-YFP cells are dispensed into black, clear bottom plates. The plates are incubated overnight at 37 deg C. 23 nL of compounds are added by pintool. The plates are incubated overnight at 37 deg C and then read on the TTP Acumen (Ex 488/ Em 500-530).
# Potency means the concentration at half of the fitted maximal effect.
row,Compound,Potency
1,Cc1ccc2c(c1)=C/C(=C\c1c(O)[nH]c(=O)[nH]c1=O)C(=O)N=2,inactive
2,COC(=O)C1=C(c2cc3ccccc3o2)C[C@@H]2CC[C@H]1N2C(=O)NC1CCCCC1,inactive
3,COC(=O)C1=C(c2cc3ccccc3s2)C[C@@H]2CC[C@H]1N2C(=O)NCc1cccc2ccccc12,inactive
4,CNP1(NC)=Nc2nn(-c3ccccc3)c(N)c2C(c2ccccc2)=N1,inactive
5,CCC(C)(O)C(=O)OC1C(=O)OC2CC3C(C)=CC(=O)C(O)C3(C)C3C4(O)OCC23C1C(C)C4O (stereo not given),inactive
6,CCCn1c(C(=O)c2ccccc2OC)nc2ccccc21,inactive
7,O=c1c2ccccc2nc(/C=C/c2ccco2)n1-c1ccccc1O,inactive
8,O=C(N/N=C/c1c(O)n(Cc2ccccc2)c(=O)[nH]c1=O)c1ccccc1,inactive
9,COc1cc(Cn2c(N)c(C(=O)NCc3ccco3)c3nc4ccccc4nc32)cc(OC)c1OC,inactive
10,CC(=CCOc1ccc2ccc(=O)oc2c1)C1=CC(=O)C(C)(C)O1,inactive
11,O=c1c2ccccc2[nH]c(=S)n1-c1cccc(Cl)c1,inactive
12,CCOc1ccc(CNC(=O)c2cccc(Nc3nc4ccccc4n4nnnc34)c2)cc1OC,12.6 µM (active)
13,C=C(C)C1(CCCC)C(=O)NC(=S)NC1=O,inactive
14,CC1=CC(=Cc2sc3ccccc3[n+]2C)C=C(C)O1,5.01 µM (active)
15,Cn1cc(/C=C/c2nc3ccccc3c(=O)n2-c2ccccc2)c2ccccc21,inactive
16,COC(=O)C1=C(c2ccc(Cl)c(C(F)(F)F)c2)C[C@@H]2CC[C@H]1N2C(=O)NC(C)C,inactive
17,CCC(=NCc1ccco1)c1c(O)n(Cc2ccccc2)c(=O)[nH]c1=O,inactive
18,CC/C(=N\NC(=O)c1ccccc1O)c1c(O)n(Cc2ccccc2)c(=O)[nH]c1=O,11.2 µM (active)
19,CC(C)(C)c1ccc(OC(=O)N2CCCCC2)cc1,inactive
20,O=c1c2ccccc2nc(/C=C/c2ccc(F)cc2)n1-c1ccccc1O,22.4 µM (active)
